The source of these data is PubChem BioAssay (NCATS).

Records with an inconclusive call do not appear. Unmarked numbers belong to inactive results. Active and inactive are the calls of the source. The call rests on the fitted dose curve; in most records, active means well fitted inhibition curve with a large enough effect; inconclusive means small, poorly fitted or top-dose-only effect; inactive means flat fitted curve, though single readings scatter.
Potency means the concentration at half of the fitted maximal effect.

This test concerns Zika virus NS2B-NS3 protease. The experiment in a line: Primary screen GU AMC qHTS for Zika virus inhibitors (AID 1347154). Further: nearly all actives have a fitted effect of over 70% in size.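 On activity change, negative = inhibition: 0% = no-inhibitor control and -100% = no-enzyme control.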 Conditions: Zika NS2B-NS3 unlinked protease, AMC fluorogenic substrate; series mostly up to 54.1 µM; activity change, negative = inhibition: at the top concentration. An excerpt: Avindra Nath, Ph.D., National Institute of Neurological Disorders and Stroke (NINDS), Bethesda, MD
Radhakrishnan Padmanabhan, Ph.D., Georgetown University (GU), Washington D.C.
Zika Virus causes congenital defects, including microcephaly and is associated with Guillain-Barre syndrome, eningoencephalitis and myelitis in infected adult. […] Using a target-based approach, we hope to establish a screening paradigm to uncover novel, cell-active NS2B-NS3 protease (Zika Virus) specific inhibitors from NCATS' collection of small molecules using qHTS.
Early Translation Branch (ETB)
National Center for Advancing Translational Sciences (NCATS), Rockville, MD
National Institute of Health (NIH), Bethesda, Maryland
Padmanabhan lab provided the NS2B hydrophilic domain and NS3 protease domain in a noncovalent complex used for the unlinked assay. Control compound aprotinin is obtained from Thermo Scientific (#78432; Waltham, Massachusetts). NS2B-NS3 AMC substrate (Bz-Nle-Lys-Arg-Arg-AMC; Nle-KRR-AMC) purchased from Bachem (#I-1995; Torrance, CA). Ac-VKTGKR-AMC purchased from Genscript or Bachem, Ac-FAAGKR-AMC purchased from Genscript, Ac-GLVKRR-AMC purchased from Genscript, Ac-LKKR-AMC purchased from Genscript.
GU AMC unlinked NS2B-NS3 protease qHTS protocol
Briefly, 3 microL of Zika virus unlinked NS2B-NS3 protease (25 nM for linked final concentration), in assay buffer (10 mM Tris-HCl pH 8.0 with 0.01% Tween 20) was dispensed into a 1,536-well solid-bottom black plate (Greiner Bio One, Monroe, NC). […] Plates were then read immediately on a ViewLux High-throughput CCD imager (PerkinElmer, Waltham, MA) equipped with standard UV fluorescence optics (340(30) nm excitation, 450(20) nm emission) then incubated (room temperature, protected from light) for 15 minutes (~20% conversion). The change in fluorescence intensity over the 15-minute reaction period was normalized against no-inhibitor and no-enzyme controls and the resulting percent inhibition data were fitted to a 4-parameter Hill equation. Aprotinin was used as the intraplate control.
(Quantitative high-throughput screening tests each substance at several concentrations.)
With `C[C@](O)(CS(=O)(=O)c1ccc(F)cc1)C(=O)Nc1ccc(C#N)c(C(F)(F)F)c1`, the “activity change, negative = inhibition” value is 5.15%. On the same count and under the same terms, the figure for `C[C@]12CC[C@H]3[C@@H](CC[C@@]45O[C@H]4C(O)=C(C#N)C[C@]35C)[C@H]1CC[C@H]2O` is -9.87%. As to `CC(=O)OCC1=C(C(=O)O)N2C(=O)[C@@H](N)[C@H]2SC1`, the “activity change, negative = inhibition” value is 2.84% [at 25.8 µM]. For `CCC1(c2ccc(N)cc2)CCC(=O)NC1=O` (stereo not given), the Potency result is “inactive”. In the case of `CN1C(=O)COc2c(C(=O)NC3CN4CCC3CC4)cc(Cl)cc21` (stereo not given), the Potency entry is “inactive”. Consider `COP(=S)(OC)Oc1cc(Cl)c(Cl)cc1Cl`, for which the “activity change, negative = inhibition” value is 1.15%. Still for that read-out and setting: the figure for `C#C[C@]1(O)CC[C@H]2[C@@H]3CCC4=CC(=O)CC[C@]4(C)[C@H]3CC[C@@]21C` is 1.45%; for `CC(=O)NC1CCSC1=O` (stereo not given) it is -1.21%; for `CNC(C)(C)Cc1ccccc1` it is -1.63%. Still for that read-out and setting: to `CCCOC(=O)c1cncn1C(C)c1ccccc1` (stereo not given) belongs 2.26%; to `O=C1OC(CCN2CCCCC2)OC1(c1ccccc1)c1ccccc1` (stereo not given), 2.61%; to `CC(C)NC(C)C`, 4.4%.

Consider `CN1C(=O)CCS(=O)(=O)C1c1ccc(Cl)cc1` (stereo not given), for which the Potency result is “inactive”.

Turning to `Oc1ccc(Cl)cc1`, the “activity change, negative = inhibition” value was -0.917%. As to `COc1cc(OC)c(OC)cc1C=O`, the “activity change, negative = inhibition” value was 2.12%.

As for `C=CCC1([C@H](C)CCC)C(=O)NC(=O)NC1=O`, the “activity change, negative = inhibition” value is 0.0325% [at 104 µM].

As to `CN1CC[C@]23c4c5ccc(O)c4O[C@H]2[C@@H](O)C=C[C@H]3[C@H]1C5`, the “activity change, negative = inhibition” value was -2.77% [at 104 µM]. Turning to `CN1CC[C@]23c4c5ccc(O)c4O[C@H]2[C@@H](O)CC[C@H]3[C@H]1C5`, the “activity change, negative = inhibition” value is 1.5% [at 104 µM]. Same read-out and setting: the figure for `CC(=O)C1CCOC1=O` (stereo not given) is -4.62%. As for `C[C@H](N)C(=O)c1ccccc1`, the “activity change, negative = inhibition” value is 1.33% [at 104 µM]. For `CCN(CC)C(=O)[C@@H]1C=C2c3cccc4[nH]cc(c34)C[C@H]2N(C)C1`, the Potency is 35.5 µM (active). On to `O=P1(N(CCCl)CCCl)NCCCO1` (stereo not given), for which the Potency result was “inactive”. `C[N+]1(CCF)[C@@H]2CC[C@H]1CC(OC(=O)C(O)(c1ccccc1)c1ccccc1)C2` (stereo not given in full): the “activity change, negative = inhibition” value was 0.77%.

Take `C#CC(O)(C=CCl)CC` (stereo not given): the “activity change, negative = inhibition” value is -2.5%. Still for that read-out and setting: to `Clc1ccc(C(c2ccc(Cl)cc2)C(Cl)(Cl)Cl)cc1` belongs -13.2%.

With `Nc1nc(N)nc(NC2CC2)n1`, the “activity change, negative = inhibition” value is -1.82%. Consider `O=C1c2ccccc2C(=O)C1C(=O)C(c1ccccc1)c1ccccc1`, for which the “activity change, negative = inhibition” value is 0.91%. As to `C=CCC1(C(C)CC)C(=O)NC(=O)NC1=O` (stereo not given), the “activity change, negative = inhibition” value was -0.25%. Turning to `O=C(O)CCCc1ccc(N(CCCl)CCCl)cc1`, the Potency entry was “inactive”.

`CCCCCCCCCC(=O)O[C@H]1CC[C@H]2[C@@H]3CCC4=CC(=O)CC[C@@H]4[C@H]3CC[C@]12C`: the “activity change, negative = inhibition” value is -4.52%.

`CNCC(=O)c1ccc(O)c(O)c1`: the “activity change, negative = inhibition” value is -3.66%. Same read-out and setting: the figure for `COc1ccc2c(c1OC)C(=O)O[C@H]2[C@@H]1c2cc3c(cc2CCN1C)OCO3` is -4.07%.

As to `CC(C)=CC1C(C(=O)OCN2C(=O)C3=C(CCCC3)C2=O)C1(C)C` (stereo not given), the “activity change, negative = inhibition” value is -8.82%. As for `CCc1cc2c(s1)-n1c(C)nnc1CN=C2c1ccccc1Cl`, the “activity change, negative = inhibition” value is 1.2%.

As for `CC1(C)C(C=C(Cl)Cl)C1C(=O)OC(C#N)c1cccc(Oc2ccccc2)c1` (stereo not given), the Potency entry is “inactive”. Still for that read-out and setting: to `CCOC(=O)CC(SP(=S)(OC)OC)C(=O)OCC` (stereo not given) belongs “inactive”. For the compound `O=C1c2ccccc2C(=O)c2ccccc21`, the “activity change, negative = inhibition” value is -4.7% [at 25.8 µM].

For `CC(C)C[C@H](CN)CC(=O)O`, the “activity change, negative = inhibition” value is -9.38%. Take `O=C1CN=C(c2ccccc2)c2cc([N+](=O)[O-])ccc2N1`: the “activity change, negative = inhibition” value is -4.17%. The same measure, in the same setting: to `CCC(CC)(CNC(=O)CCCO)c1cccc(OC)c1` belongs -4.03%.
